Screening results (PubChem)
H9c2 TAG inh: inhibitors of triacylglycerol accumulation, primary screen, cell-based, uHTS, fluorescence, H9c2 | inhibition, % at 12.5 µM | AID 651582, 2012 | H9c2 cells, Nile Red lipid (TAG) fluorescence; cells loaded with 200 µM oleic acid | 230,000 compounds, 0.66% hits;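 active = pattern-corrected inhibition of lipid staining of at least 50% with the nuclear-stain viability signal not falling by more than 50%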
Kir21 block: inhibitors of mouse Kir2.1 inward-rectifier potassium channel; Inward rectifier potassium channel 2 (Mus musculus), P35561; HEK293-Kir2.1, FluxOR thallium flux fluorescence; stronger effect = lower value; B-score at 10 µM; 310,000 compounds, 0.85% hits; AID 1672, 2009;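 active = fluorescence ratio B-score at or below minus 3 SD of library scores, with starting-brightness B-score within 2 SD, cut at about -4.2 in these data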;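 also: channel flux triggered by added potassium and thallium sulfate stimulus; B-score of peak minus minimum fluorescence over baseline after thallium stimulus; more negative B-score means stronger Kir2.1 block with less thallium influx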
Target sequence (P35561 whole entry, looked up): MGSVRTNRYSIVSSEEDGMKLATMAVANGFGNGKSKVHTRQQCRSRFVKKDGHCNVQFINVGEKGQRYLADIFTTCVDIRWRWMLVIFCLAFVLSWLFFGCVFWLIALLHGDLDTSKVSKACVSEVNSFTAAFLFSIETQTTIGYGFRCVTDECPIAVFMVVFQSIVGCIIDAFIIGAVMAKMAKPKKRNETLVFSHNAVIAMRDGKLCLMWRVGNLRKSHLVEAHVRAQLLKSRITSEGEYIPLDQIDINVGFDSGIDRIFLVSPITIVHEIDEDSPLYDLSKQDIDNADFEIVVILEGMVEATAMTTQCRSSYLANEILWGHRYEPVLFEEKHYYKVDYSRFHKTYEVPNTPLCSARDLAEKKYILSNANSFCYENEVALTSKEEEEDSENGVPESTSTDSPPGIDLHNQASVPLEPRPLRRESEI
CHT block: inhibitors of human choline transporter CHT; High affinity choline transporter 1 (Homo sapiens), Q9GZV3; 310,000 compounds, 0.86% hits; B-score at 10 µM; CHT-expressing cells, membrane potential dye, choline response; stronger effect = lower value; AID 488975, 2010;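 active = B-score over 3 SD under the library average, and starting fluorescence ratio not unusually high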;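 also: choline stimulus applied at its EC90 after an EC20 pre-addition; B-score computed on integrated fluorescence ratio after choline addition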
CHT allo act: CHT positive allosteric modulators, primary screen, cell-based, membrane potential dye, choline EC20; High affinity choline transporter 1 (Homo sapiens), Q9GZV3; CHT-expressing cells; stronger effect = higher value; LV-AA mutant CHT in HEK293 cells; B-score at 10 µM; 310,000 compounds, 0.49% hits; AID 488977, 2010;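 active = initial fluorescence not abnormally high and integrated response B-score, plate-corrected, over 3 SD above library mean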
Numbers stand for hits; i = inactive; nt = no result shown. Shown are actives, neighbours in structure and some others; about 2% of the full set was active somewhere.

SMILES	H9c2 TAG inh	Kir21 block	CHT block	CHT allo act
C/C(=N\NC(N)=S)C1C2C3CC4C5CC(C42)C1C53 (stereo unspecified)	i	-6.03	i	i
Oc1cccc(C(O)CNCc2ccc(-c3ccccc3)cc2)c1 (stereo unspecified)	i	-7.85	i	i
COc1ccc2cc3cc(C(=O)Nc4ccccc4N4CCN(C)CC4)oc3nc2c1	53	i	i	i
S=C(NCc1ccc2c(c1)OCO2)NC1CCN(Cc2ccccc2)CC1	nt	-12	i	i
O=C(CSc1nnnn1-c1cccc2c1CCCC2)N1CCCCC1	i	-4.3	i	i
O=C(CSCc1ccc(Cl)cc1)Nc1cc([N+](=O)[O-])ccc1O	i	i	-8.1	i
Cc1ccc2oc(=O)n(Cc3ccc(F)cc3)c2c1	nt	i	i	i
CCOCCCNC(=S)N1CCC(C(=O)c2ccc3c(c2)OCCO3)CC1	i	i	i	i
N#Cc1ccsc1NC(=O)CN(Cc1ccccc1)Cc1ccccc1	i	-4.84	i	i
CC1=CC(C)(C)n2c(O)c(N=N)c3cc(C)cc1c32	nt	-8.7	i	i
CCc1nnc(NC(=O)CSc2nccn2-c2ccccc2)s1	nt	i	i	i
COc1ccc(S(=O)(=O)Nc2ccccc2OC)cc1C	nt	i	i	i
CC(C)(C)c1nc(SCC(=O)NCc2ccco2)c2ccccc2n1	nt	-8	i	i
Cc1cc(C)c2c(n1)SCC(=O)N2CC(=O)Nc1cc(F)ccc1F	i	i	i	i
Cc1ccc2nc(N(CCCN(C)C)C(=O)CCc3ccccc3)sc2c1	nt	-5.61	i	i
CCCc1c(C(=O)N/N=C(\C)c2ccc(CC(C)C)cc2)nnn1-c1nonc1N	i	nt	nt	nt
CCCCC1CC(C)(C(=O)CSc2nc3ccccc3s2)OC1=O (stereo unspecified)	i	i	i	i
CCN(CC)CCNC(=O)c1cc(-c2cccnc2)nc2ccc(S(=O)(=O)N3CCC(C)CC3)cc12	nt	-5.7	i	i
CCc1ccc(CN2CCCC(C(=O)Nc3ccccc3-c3ccc(OC)cc3)C2)o1 (stereo unspecified)	nt	-5.9	i	i
Cc1cccc(NC(=O)c2nc[nH]c2C(=O)NCCCNC(=O)c2[nH]cnc2C(=O)Nc2cccc(C)c2)c1	84.1	nt	nt	nt
Cc1cc(CSC(=N)N)c(CSC(=N)N)cc1C	i	i	i	12
Cc1onc(-c2c(Cl)cccc2Cl)c1C(=O)c1ccccc1	i	i	i	i
COCC(=O)Nc1ncc(S(=O)(=O)c2ccc([N+](=O)[O-])cc2)s1	i	i	i	i
CC(C)=CCC/C(C)=C/CNC(=O)C[C@H]1C[C@H](C(=O)N2CCOCC2)[C@@]2(CCC3CCCC3)c3[nH]c4cc(-c5ccco5)ccc4c3CCN2C1=O	62	nt	nt	nt
Cc1ccc(Cn2ccc(=O)c(OCc3c(Cl)cccc3Cl)c2C)cc1	i	i	i	i
SMILES	H9c2 TAG inh	Kir21 block	CHT block	CHT allo act
O=C(NC(=S)NNC(=O)c1cccs1)c1ccccc1	i	i	i	i
Cc1ccc(C(=O)N2CCCC(C(=O)c3cc(F)ccc3F)C2)s1 (stereo unspecified)	i	-5.05	i	i
O=C(O)/C=C/C(=O)Nc1ccccc1SC(F)(F)C(F)(F)C(F)(F)F	i	i	i	i
Cn1c(C(=O)NCCCN2CCCCCC2)cc2c(=O)n(C)c3ccccc3c21	i	nt	i	i
CC(=O)Cn1ncc(Br)c(Br)c1=O	61.0	i	nt	nt
Cc1nc2ccc(OC(=O)c3ccccc3)cc2s1	i	-4.79	i	i
O=C(CSc1nnc(C2CC2)n1Cc1ccccc1)c1cc2ccccc2o1	i	-4.48	i	i
CC(=O)Nc1ccc(S(=O)(=O)Nc2nc3ccccc3s2)cc1	i	i	i	i
COc1ccc(OC)c(S(=O)(=O)Nc2ccccc2SC)c1	i	-4.63	i	i
CS(=O)(=O)N(CC(=O)N1CCc2ccccc2C1)c1cccc(F)c1	nt	-4.23	i	i
Cc1nn(-c2ccccc2)c(C)c1/C=N/NC(=O)c1cc(C23CC4CC(CC(C4)C2)C3)[nH]n1	i	i	-8.5	i
COc1ccccc1Cn1c(C(C)C)nc2ccccc21	i	-5	i	i
CC1CCN(S(=O)(=O)c2ccc3c(c2)N(CC(=O)NCCCN2CC(C)CC(C)C2)C(=O)CS3)CC1 (stereo unspecified)	nt	i	i	i
CCN(CC)CC(=O)Nc1ccc2c(c1)Nc1ccccc1CC2	i	-5.6	i	i
Oc1nc(-c2ccc(Cl)cc2)n2ccncc12	i	i	i	i
COc1ccc(NC(=O)/C(Cl)=C(/Cl)S(=O)Cc2ccccc2)cn1 (stereo unspecified)	96	i	i	i
C=CCNCC(=O)N1N=C(c2ccc3ccccc3c2)CC1c1ccc(OC)cc1 (stereo unspecified)	i	-4.3	i	i
COc1ccc(OC)c(C(=O)CN2CCN(S(=O)(=O)c3ccc(Br)cc3)CC2)c1	i	i	-6.5	i
CCn1cc2nc(SCC(=O)Nc3ccc(F)cc3F)n(Cc3ccccc3)c(=O)c2n1	nt	i	i	i
COc1ccc(/C=N/NC2=NS(=O)(=O)c3ccccc32)cc1OC(C)=O	nt	i	i	i
CN(CCCC(=O)O)S(=O)(=O)c1ccc2c(c1)C(=O)c1cc(S(=O)(=O)N(C)CCCC(=O)O)ccc1-2	i	i	i	i
O=C(CCCc1nc(-c2ccc(Cl)cc2)no1)NC1CCCC1	i	-4.32	i	i
COCc1ccc(O)c2ncccc12	100.0	i	i	i
CN1CCN(C(=O)CC2C(=O)NCCN2Cc2ccc(-c3ccccc3)cc2)CC1 (stereo unspecified)	i	i	i	i
Cc1cc(C)c2c(N)c3ccccc3nc2n1	54.9	i	i	i
SMILES	H9c2 TAG inh	Kir21 block	CHT block	CHT allo act
CCn1cc(CCC(=O)NCc2ccccc2OC)c2ccccc21	nt	-6.67	i	i
Cc1ccc2c(c1)c1c(n2CC(O)CNC2CCCC2)CCCC1 (stereo unspecified)	99	i	i	i
N#C/C(N=Nc1ccccc1O)=N\Nc1ccccc1O	i	i	-10.8	i
CC1(C(=O)NCCC(F)(F)F)Cc2c(-c3ccccc3)ccnc2O1 (stereo unspecified)	i	nt	nt	nt
N#Cc1ccsc1NC(=O)C1CC(=O)N(Cc2ccccc2)C1 (stereo unspecified)	i	i	i	i
Cc1cc(NC(=O)C(C)SCC(=O)Nc2ccc(SC(F)F)cc2)no1 (stereo unspecified)	i	i	i	i
Cc1cc(C)nc(N2CCN(S(=O)(=O)c3ccc(F)cc3)CC2)n1	nt	i	i	i
CSCCC(NS(=O)(=O)c1ccccc1)C(=O)Nc1nccs1 (stereo unspecified)	i	nt	nt	nt
Cn1c(CNc2cccc(Cl)c2)nnc1SCC(=O)OC1CCCCC1	i	-4.2	i	i
COc1ccc(-n2cnnc2SCC(=O)Nc2cccc(S(=O)(=O)N3CCCCC3)c2)cc1	nt	i	i	i
Cc1ccc(C(=O)OCC(=O)Nc2cc(C(C)(C)C)no2)c(C)c1	i	nt	nt	nt
